“And” between values parts separate entries of the source, which are not always exact repeats. Equal entries are not always repeated. Records with an inconclusive call do not appear. The source made the active and inactive calls. Calls come from the whole dose curve.
Test: qHTS Assay for Lipid Storage Modulators (AID 1519); for activity change, negative = inhibition: % is set by controls: 0 for no effect and ±100 for the full control effect
Conditions: Drosophila S3 cells, BODIPY lipid droplet/cell ratio, laser cytometry, cells loaded with oleic acid
Description: NIH Molecular Libraries Probe Production Centers Network [MLPCN]
NIH Chemical Genomics Center [NCGC]
Assay Submitter (PI): Beller, Mathias; Max-Planck-Institut fur Biophysikalische Chemie
NCGC Assay Overview: Storing lipids as a reservoir for energy or the anabolism of elementary metabolites is a common feature of probably all cells and is conserved from bacteria to humans. The universal cellular lipid storage organelle is the so-called lipid storage droplet (LD). Although ubiquitous, LDs share a simple structure composed of a hydrophobic core that harbors the storage lipids, which is shielded by a droplet-specific phospholipid monolayer to which proteins are attached. The current model of LD biogenesis involves an incorporation of the lipid core into the membrane leaflets of the endoplasmic reticulum (ER) followed by a subsequent budding-like maturation of a LD, which ultimately pinches off. Once released, LD volume can increase by localized lipogenesis or fusion of existing droplets. Storage lipids are re-mobilized enzymatically by lipase activity. Lipase regulation in the adipocyte is heavily studied and involves multiple components including catecholamine signaling, the LD-associated proteins Perilipin and comparative gene identification-58 (CGI-58) and at least two lipases named hormone sensitive lipase (HSL) and adipocyte triglyceride lipase (ATGL). LD regulation outside of the adipocyte is poorly understood and only few components are known. However, there is an urgent need to learn more about ectopic fat depots as mislocalized storage of lipids, for example in the liver or muscle, is an eminent health problem associated with insulin resistance or the metabolic syndrome. We developed a laser-scanning cytometer assay to enable 1,536-well screening and combined the results of the small molecules screen with an RNAi database based on lipid storage.
NCGC Assay Protocol Summary:
We dispensed 4 uL of cells at 1.25 x 10^6 cells/mL into LoBase Aurora COC 1,536-well plates (black walled, clear bottom) with a bottle-valve solenoid-based dispenser (Aurora) to obtain 5,000 cells/well. Triacsin C (Sigma-Aldrich T-4540), an inhibitor of long-chain fatty acyl CoA synthetase that blocks synthesis of triglycerides, was used as a positive control for lipid under-storage. A total of 23 nL of compound solution of different concentrations were transferred to the assay plates using a Kalypsys pin tool equipped with a 1,536-pin array containing 10-nL slotted pins (FP1S10, 0.457-mm diameter, 50.8 mm long; V&P Scientific). One microliter of oleic acid (400 uM) was added, and the plate was lidded with stainless steel rubber gasket lined lids containing pinholes. […] Fluorescence was detected by excitation of the fluorophores with a 488-nm laser on an Acumen Explorer (TTP Lab Tech). The total intensity in channel 1 (500-530 nm) reflected lipid droplet accumulation. […] The ratio of the total intensity in PMT channel 1 over total intensity of channel 3 was also calculated. Percent activity was computed relative to an internal control (100% inhibited lipid droplet deposition due to the presence of 20 uM Triacsin C), which was added to 32 wells/plate.

[1] = measured here: cell count channel max response
[2] = measured here: lipid channel max response

Compound	activity change, negative = inhibition (at 25.7 µM (top of the series))	activity change, negative = inhibition (at 57.5 µM (top of the series))	max response [1]	max response [2]
COc1ccc(CCN2CCC(Nc3nc4ccccc4n3Cc3ccc(F)cc3)CC2)cc1	-7.48% (inactive)	12.8% (inactive)	-13.7% and 8.29%	-24.1% and 21%
C[N+]1(CCCCC[N+]2(C)CCCC2)CCCC1	-1.41% (inactive)	3.44% (inactive) and 1.51% (inactive)	-13.3% and 5.22% and -4.18%	-15.5% and 11.1% and -3.95%
CN(C(=O)CN(CCO)CC(=O)N(C)C(C)(C)Cc1ccccc1)C(C)(C)Cc1ccccc1	-12.5% (inactive)	4.59% (inactive)	-9.05% and 8.48%	-21.3% and 13.9%
Cc1cccc(C)c1NC(=O)CN1CCN(CCCC(c2ccc(F)cc2)c2ccc(F)cc2)CC1	-4.87% (inactive)		-22.3%	-28.7%
CCN(CC)C(=O)N1CCN(C)CC1	-0.935% (inactive)	4.02% (inactive)	-1.64% and 22.2%	2.25% and 24.5%
Oc1cc(O)c2c(c1)O[C@H](c1ccc(O)c(O)c1)[C@H](O)C2	-1.15% (inactive) and 0.397% (inactive)		-2.18% and -16.1%	-4.1% and -15.5%
CCCC(=O)Nc1ccc(OCC(O)CNC(C)C)c(C(C)=O)c1 (stereo not given)		5.02% (inactive)	16.7%	24.3%
CN1C2CCC1CC(OC(=O)c1c[nH]c3ccccc13)C2 (stereo not given)		1.19% (inactive)	10.2%	11.1%
C[C@@H]1C(=O)NC2=Nc3cccc(Cl)c3CN21		2.07% (inactive)	-20.8%	-17.8%
COc1cc(OC)cc(OC)c1		0.768% (inactive)	-0.306%	3%
CC(Cc1cccc(C(F)(F)F)c1)NCCOC(=O)c1ccccc1 (stereo not given)		-1.3% (inactive)	-3.51%	-2.7%
COc1cc(NS(C)(=O)=O)ccc1Nc1c2ccccc2nc2ccccc12		0.361% (inactive)	-18.5%	-18.7%
